Giardia FBPA inh: blocks Giardia fructose-bisphosphate aldolase activity. A8B2U2. purified Giardia FBPA. Potency, µM (doses to about 59.6 µM), inactives show at the highest dose activity, negative = inhibition, hits mostly inhibitors. 290,000 compounds, 0.71% hits. AID 2451; note: % is set by controls: 0 for no effect and ±100 for the full control effect; nearly all actives have a fitted effect of over 55% in size
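Giardia FBPA (40 nM reagent) was preincubated 10 min at RT with compound (up to 57.5 uM final), then substrate plus GAPDH/TPI/NAD/arsenate coupling system with diaphorase/resazurin was added; resorufin fluorescence (525/598 nm) was read after 20 min.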
Tb PYK inh: inhibitors of Trypanosoma brucei pyruvate kinase | 410,000 compounds, 0.12% hits | TbPYK enzyme, Kinase-Glo Plus ATP luminescence, 45 min | Q57TT1 | Potency, µM (titrated, usually from 76.8 µM), for the others: at the top dose activity, negative = inhibition, most hits filed as inhibitors; note: % is set by controls: 0 for no effect and ±100 for the full control effect; nearly all actives have a fitted effect of over 50% in size
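Enzyme and substrate buffer are dispensed first and compound is pin-transferred. ADP at 130 uM final then starts the reaction, which runs 45 min at room temperature. Detection reagent is added for 10 min before luminescence is imaged.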
Sm TGR block: inhibitors of Schistosoma mansoni thioredoxin glutathione reductase | Q962Y6 | purified TGR, DTNB reduction, TNB absorbance 405 nm | Potency, µM (highest dose often 114 µM), for inactives: top-dose activity change, negative = inhibition, actives largely listed as inhibitors | 360,000 compounds, 3% hits | AID 485364; note: % is set by controls: 0 for no effect and ±100 for the full control effect; nearly all actives have a fitted effect of over 60% in size
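First, TGR (20 nM dispensed) and NADPH were mixed with compound. Second, a 15 min room-temperature incubation followed. Third, further NADPH and then DTNB were added to start the reaction. Finally, TNB absorbance was monitored kinetically.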
NS1 inh: blocks influenza NS1 protein function. Potency, µM (highest dose often 46.1 µM), for inactives: at the top dose activity, positive = more growth. 270,000 compounds, 0.4% hits. AID 2326; calls by dose curve; note: actives are rising curves; nearly all actives have a fitted effect of over 50% in size
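A cell-based growth assay was used: compounds that relieve NS1-induced slow growth of budding yeast raise OD600. Assay medium was yeast nitrogen base with ammonium sulphate and -URA supplement, pH 6.0, with 2% galactose.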
RE007 growth inh: less growth of the S. pombe RE007 Vpr strain; S. pombe RE007 Vpr strain, BacTiter-Glo ATP luminescence, 24 h; Potency, µM (series often up to 92.2 µM), inactives show at the top dose activity change, negative = less growth, most hits filed as inhibitors; 360,000 compounds, 0.21% hits; active = well fitted falling curve with a large enough effect; inconclusive = small, poorly fitted or top-dose-only effect; inactive = no such curve, though single readings can be large or run the other way; note: % is set by controls: 0 for no effect and ±100 for the full control effect; nearly all actives have a fitted effect of over 50% in size
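Fission yeast strain RE007, carrying one chromosomally integrated HIV-1 vpr copy, was seeded at OD 0.01 in PMG+AL medium with 23 nL pinned compound. After 24 h at 30 °C and 99% humidity, viability was read by BacTiter-Glo luminescence.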
LmPK inhibitor: LmPK (Leishmania mexicana) enzyme inhibition. Potency, µM (titrated, usually from 57.5 µM), inactives show at the top dose activity change, negative = inhibition, hits mostly inhibitors. 290,000 compounds, 0.37% hits. Q27686. purified LmPK, Kinase-Glo ATP luminescence, 1 h; note: % is set by controls: 0 for no effect and ±100 for the full control effect
Target sequence (Q27686 whole entry, looked up): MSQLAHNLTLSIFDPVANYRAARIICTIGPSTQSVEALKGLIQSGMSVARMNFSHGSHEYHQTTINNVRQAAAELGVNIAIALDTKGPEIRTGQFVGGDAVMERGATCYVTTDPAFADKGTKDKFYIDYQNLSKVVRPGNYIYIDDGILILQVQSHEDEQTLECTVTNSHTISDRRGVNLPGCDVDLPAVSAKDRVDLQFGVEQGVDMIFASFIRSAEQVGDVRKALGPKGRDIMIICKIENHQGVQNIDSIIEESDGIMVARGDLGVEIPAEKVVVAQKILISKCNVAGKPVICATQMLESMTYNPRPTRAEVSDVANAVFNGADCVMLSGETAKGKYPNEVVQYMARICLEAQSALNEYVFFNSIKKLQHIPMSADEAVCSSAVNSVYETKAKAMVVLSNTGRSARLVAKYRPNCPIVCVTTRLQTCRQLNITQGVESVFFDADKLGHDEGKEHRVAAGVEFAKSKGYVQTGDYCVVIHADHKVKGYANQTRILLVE
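Screened at intermediate enzyme activity to detect both inhibitors and activators: LmPK at 0.1 nM, with a 0.5 nM enzyme column as activation reference. PEP 0.5 mM, ADP 0.1 mM; ATP detected by luminescence after 1 h.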
Starred values were filed as active, the others as inactive; [ ] = remark or other dose. Only some compounds are listed: those with a hit (about 3.5% of all), similar ones and a draw of the others. Unless noted, calls come from the whole dose curve; as a rule, active = well fitted curve in the direction sought with a large enough effect; inconclusive = small, poorly fitted or top-dose-only effect, or another doubt; inactive = no such curve, though single readings can be large; an effect the other way counts as inactive or inconclusive. Potency is the fitted concentration of half-maximal effect.

For O=C(CSc1nc2ccc(Cl)cc2[nH]1)NCc1ccco1 the results were Giardia FBPA inh -24%, Tb PYK inh 1%, Sm TGR block 14µM*, NS1 inh -7%, RE007 growth inh -4% and LmPK inhibitor 0%.
O=C(C1=C(O)C(=O)N(Cc2ccco2)C1c1cccnc1)c1cc2ccccc2o1 (stereo not drawn) was read as Giardia FBPA inh 11%, Tb PYK inh -17%, Sm TGR block 25µM*, NS1 inh 2%, RE007 growth inh 3% and LmPK inhibitor 5%.
`O=C(Cn1c(=O)oc2cc(S(=O)(=O)N3CCCCC3)ccc21)Nc1cccc(Cl)c1` gave Tb PYK inh -1% and Sm TGR block 1%.
Screening COc1ccc(NC(=O)NC2COc3ccccc3C2)c(OC)c1 (stereo not drawn) returned Tb PYK inh 0% and Sm TGR block 4%.
CC(C)CSC1=NSC2=NC(=O)/C(=C\c3coc4ccccc4c3=O)C(=N)N12 was read as Giardia FBPA inh -4%, Tb PYK inh -7%, Sm TGR block -32%, RE007 growth inh -1% and LmPK inhibitor 4%.
O=C(CN1CCCCCC1)Nc1ccc(Cl)cn1 was read as Giardia FBPA inh 5%, Tb PYK inh -10%, Sm TGR block 40µM*, NS1 inh 5%, RE007 growth inh 0% and LmPK inhibitor -1%.
O=c1oc2c(CN3CCOCC3)c(O)c(Cl)cc2c2c1CCCC2 was read as Giardia FBPA inh inconclusive, Tb PYK inh -2%, Sm TGR block 45µM*, NS1 inh -73%, RE007 growth inh 1% and LmPK inhibitor -3%.
CCCCCC1Nc2cc(C(F)(F)F)c(S(N)(=O)=O)cc2S(=O)(=O)N1 (stereo not drawn) was read as Tb PYK inh 4%.
For Nc1nc(N)c(S(=O)(=O)c2ccccc2)c(Nc2ccc(Br)cc2)n1 the results were Tb PYK inh -16% and Sm TGR block 3%.
Cn1nnnc1SCCNCc1ccccc1Cl was read as Tb PYK inh -2% and Sm TGR block -5%.
`CCOc1ccccc1Nc1nc(-c2ccc(C)cc2)c(CC(=O)O)s1` gave Tb PYK inh -8% and Sm TGR block 40µM*.
`COc1cccc(NC(=O)Nc2ccc3nc(N4CCN(C)CC4)cc(C)c3c2)c1` gave Tb PYK inh -10% and Sm TGR block -1%.
Screening OCCCc1n[nH]c(=S)n1-c1ccccc1 returned Giardia FBPA inh -26%, Tb PYK inh -2%, Sm TGR block 45µM*, NS1 inh -2%, RE007 growth inh -17% and LmPK inhibitor 5%.
`c1ccc2c(CCC3CCNCC3)c[nH]c2c1` gave Tb PYK inh 5%.
CCOCCOC(=O)c1[nH]c2c(c1C)C(=O)CC(c1ccc(N(C)C)cc1)C2 (stereo not drawn) was read as Giardia FBPA inh -17%, Tb PYK inh 0%, Sm TGR block -11%, NS1 inh -12%, RE007 growth inh 13% and LmPK inhibitor -1%.
For CCOC(=O)c1nc2cc3n(c(CC(C)C)c-2c1C)CC(C)=C3C the results were Giardia FBPA inh -17%, Tb PYK inh 5%, Sm TGR block 56µM*, NS1 inh 14%, RE007 growth inh 4% and LmPK inhibitor 1%.
COc1ccc(OC)c(C2Nc3c(Cl)ccc(C(=O)O)c3C3C=CCC32)c1 (stereo not drawn) was read as Giardia FBPA inh inconclusive, Tb PYK inh -22%, Sm TGR block 1.6µM*, NS1 inh 9%, RE007 growth inh -12% and LmPK inhibitor 22%.
COc1ccc(NCc2cccn2-c2nnc(N3CCOCC3)s2)cc1OC was read as Tb PYK inh -8% and Sm TGR block 32µM*.
For Nc1cc(OCC(F)(F)F)cc([N+](=O)[O-])c1 the results were Giardia FBPA inh 14%, Tb PYK inh -4%, Sm TGR block -3%, NS1 inh 0%, RE007 growth inh 9% and LmPK inhibitor -2%.
Screening CCN1CCc2nc(N)oc2CC1 returned Giardia FBPA inh -2%, Tb PYK inh 4%, Sm TGR block 5.6µM*, NS1 inh -3% and RE007 growth inh -1%[18.4 µM].
`Cc1cccc(N2C(=O)C(Cl)=C(Nc3c(C)n(C)n(-c4ccccc4)c3=O)C2=O)c1C` gave Giardia FBPA inh -26%, Tb PYK inh -8%, Sm TGR block 8.9µM*, NS1 inh 5%, RE007 growth inh -1% and LmPK inhibitor 0%.
Screening CCc1ccc(OCC(=O)NCC(c2ccc(OC)cc2)N2CCOCC2)cc1 (stereo not drawn) returned Tb PYK inh 1% and Sm TGR block -5%.
For O=C(O)c1[nH]c2ccccc2c1C(c1cc(Br)ccc1O)c1c(C(=O)O)[nH]c2ccccc12 the results were Giardia FBPA inh 15%, Tb PYK inh 0%, Sm TGR block -16%, NS1 inh 18%, RE007 growth inh 10% and LmPK inhibitor 0%.
For COC(=O)c1sccc1S(=O)(=O)N(CC(=O)NCc1ccc(F)cc1)c1ccc(Cl)cc1 the results were Tb PYK inh 1% and Sm TGR block -2%.
For Nc1ccccc1C=C1Cc2ccccc2C1=O the results were Tb PYK inh 3% and RE007 growth inh -7%.
For O=C(CSc1nnc(-c2ccccc2)c(-c2ccccc2)n1)NCCc1ccccc1 the results were Tb PYK inh 2% and Sm TGR block -5%.
For CCCNC(=O)COCc1cc(-c2ccc(F)cc2)on1 the results were Tb PYK inh -2% and Sm TGR block 9%.
O=C(C1=C[C@H](c2csc3ccccc23)C[C@H](OCc2ccc(CO)cc2)O1)N1CCN(Cc2ccccc2)CC1 was read as Giardia FBPA inh -17%, Tb PYK inh 2%, Sm TGR block 14µM*, NS1 inh -37%, RE007 growth inh -3% and LmPK inhibitor 6%.
For O=C(CCSCc1ccccc1F)N1CCN(c2ccc(F)cc2)CC1 the results were Tb PYK inh -5% and Sm TGR block 13%.
Screening O=C(/C=C/Sc1ccccc1)c1ccccc1 returned Giardia FBPA inh -3%, Tb PYK inh 8%, Sm TGR block 10µM*, NS1 inh -33%, RE007 growth inh inconclusive and LmPK inhibitor inconclusive.

From PubChem BioAssay
